In PubChem BioAssay:
Active and inactive are the calls of the source. Unless noted, how the calls were made is not given here.

Assays:
[1] = system: Wnt5a (protein binding on small-molecule microarray); assay: small molecules binding Wnt5a protein – biophysical, small-molecule microarray, 635/667 nm fluorescence, primary screen (AID 1142); settings: 635 nm fluorescence, higher = more signal;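 further: fluorescence read at 667 nm with signal to noise per printed feature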
[2] = ATP-based viability of Huh7 replicon cells – cell-based, CellTiter-Glo luminescence, basal, 48 h, cytotoxicity control for HCV replication inhibitor project, primary screen (AID 1143); settings: higher = more signal, called active from +8 up or from −8 down;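 further: Huh7 hepatoma cells carrying a hepatitis C replication reporter with no stimulus; test concentration not given here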
[3] = Pseudomonas biofilm growth suppression – PAO1 strain, BacTiter-Glo luminescence, LB-PBS, primary screen (AID 1144); settings: P. aeruginosa PAO1 biofilm, 12 h, higher = more signal
[4] = basal CRE-LacZ reporter activity in PC12 – cell-based, unstimulated, primary screen (AID 1145); settings: no forskolin, luminescence, 4.5 h, higher = more signal, called active from +8 up or from −8 down
[5] = forskolin-driven CRE-LacZ activity in PC12 – cell-based, CRE-LacZ reporter, forskolin-stimulated, primary screen (AID 1146); settings: luminescence, 4.5 h, higher = more signal, called active from +8 up or from −8 down;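 further: PC12 cells with 6xCRE LacZ reporter stimulated by forskolin 10 µM; beta-galactosidase reporter signal reflecting CREB driven transcription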
[6] = molecular target: Streptavidin (Streptomyces avidinii) (UniProt P22629); assay: compounds binding control protein streptavidin – biophysical, small-molecule microarray, 635/667 nm fluorescence, artefact control for SMM compound annotation, primary screen (AID 1147); settings: higher = more signal;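 further: signal reflects streptavidin binding to arrayed compounds as a control protein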
Streptavidin (Streptomyces avidinii), sequence (P22629 whole entry, looked up): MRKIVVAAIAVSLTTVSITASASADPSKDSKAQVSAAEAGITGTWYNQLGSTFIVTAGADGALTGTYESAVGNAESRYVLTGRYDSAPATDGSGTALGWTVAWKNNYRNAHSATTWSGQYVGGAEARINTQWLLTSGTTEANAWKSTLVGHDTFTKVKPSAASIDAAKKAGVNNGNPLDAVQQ

[7] = probe aInhba binding on compound microarray – biochemical, small-molecule microarray, 635/667 nm fluorescence, primary screen (AID 1148); settings: higher = more signal;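 further: score merges 667nm spot fluorescence with signal-to-noise for antibody binding to printed compounds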
Torsin-1A (Homo sapiens) [8] = molecular target: Torsin-1A (Homo sapiens) (UniProt O14656); assay: TOR1A wild-type binding on microarray – cell lysate, small-molecule microarray, lysate, 635/667 nm, primary screen (AID 1149); settings: COS7 hTOR1A-WT lysate, 635 nm fluorescence, higher = more signal
Torsin-1A (Homo sapiens), sequence (O14656 whole entry, looked up): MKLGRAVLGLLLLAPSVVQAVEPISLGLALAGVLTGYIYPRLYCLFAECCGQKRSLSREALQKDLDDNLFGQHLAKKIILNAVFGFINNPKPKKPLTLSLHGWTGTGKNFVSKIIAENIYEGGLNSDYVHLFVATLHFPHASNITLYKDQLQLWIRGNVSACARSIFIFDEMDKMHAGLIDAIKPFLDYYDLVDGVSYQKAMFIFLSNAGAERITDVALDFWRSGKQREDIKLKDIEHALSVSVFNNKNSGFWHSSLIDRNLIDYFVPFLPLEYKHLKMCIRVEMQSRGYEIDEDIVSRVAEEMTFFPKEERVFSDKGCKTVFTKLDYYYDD

Torsin-1A (Homo sapiens) [9] = molecular target: Torsin-1A (Homo sapiens) (UniProt O14656); assay: torsin A mutant lysate binding on microarrays – cell lysate, small-molecule microarray, COS7 lysate, 635/667 nm fluorescence, primary screen (AID 1150); settings: COS7 hTOR1A mutant lysate, 635 nm fluorescence, higher = more signal;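 further: score pools 667 nm emission and signal to noise measuring lysate protein binding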
[10] = system: Sonic hedgehog protein (Shh); assay: Sonic hedgehog microarray binding compounds – biochemical, small-molecule microarray, 635/667 nm fluorescence, primary screen (AID 1151); settings: 635 nm fluorescence, higher = more signal;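 further: Shh protein binding to compounds spotted on small-molecule microarray slides; score combines spot fluorescence intensity with signal-to-noise across triplicate slides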
[11] = optical density shifts of acrAB sulA E. coli – strain DRC41, OD650, 48 h, E. coli filamentation inducer project, primary screen (AID 1152); settings: higher = more signal, called active from +8 up or from −8 down;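 further: E. coli MC1000 strain DRC41 lacking acrAB efflux pump and sulA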
[12] = probe aLefty1 binding on compound microarray – biochemical, small-molecule microarray, 635/667 nm fluorescence, primary screen (AID 1153); settings: higher = more signal;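 further: score merges spot fluorescence with signal-to-noise ratio from the scanned slide images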
[13] = plasmodial surface anion channel blockers, osmotic lysis – cell-based, P. falciparum Indochina, OD700, 1 h, primary screen (AID 1154); settings: P. falciparum Indochina infected RBC osmotic lysis, higher = more signal, called active from +8 up or from −8 down
[14] = plasmodial surface anion channel blockers, osmotic lysis – cell-based, P. falciparum Indochina, OD700, 2 h, primary screen (AID 1155);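 further: lysis reports solute entry through the parasite surface anion channel PSAC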; settings: P. falciparum Indochina infected erythrocytes, higher = more signal, called active from +8 up or from −8 down
[15] = changes in parasitized red cell lysis, either direction – P. falciparum Indochina, OD700, 3 h, PSAC antagonist project, primary screen (AID 1156); settings: P. falciparum-infected erythrocytes, osmotic lysis, higher = more signal, called active from +8 up or from −8 down
[16] = plasmodial surface anion channel blockers, osmotic lysis – cell-based, P. falciparum Indochina, OD700, 18 h, primary screen (AID 1157); settings: P. falciparum Indochina infected erythrocytes, osmotic lysis OD700, 18 h; higher = more signal, called active from +8 up or from −8 down
[17] = S6 kinase pathway phospho-S6 level changes – cell-based, A549, cytoblot, luminescence, serum-stimulated, primary screen (AID 1158); settings: 5 h, higher = more signal;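 further: serum-stimulated A549 lung adenocarcinoma cells; signal is phosphorylated S6 detected by cytoblot immunostaining with HRP secondary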
[18] = molecular target: NADPH oxidase 2 (Homo sapiens) (UniProt P04839); assay: compounds shifting NOX2 Amplex Red fluorescence – cell-based, HEK293-NOX2, PMA-stimulated, NOX inhibitor project, primary screen (AID 1159); settings: 45 min, higher = more signal, called active from +8 up or from −8 down; further: test concentration not given here
NADPH oxidase 2 (Homo sapiens), sequence (P04839 whole entry, looked up): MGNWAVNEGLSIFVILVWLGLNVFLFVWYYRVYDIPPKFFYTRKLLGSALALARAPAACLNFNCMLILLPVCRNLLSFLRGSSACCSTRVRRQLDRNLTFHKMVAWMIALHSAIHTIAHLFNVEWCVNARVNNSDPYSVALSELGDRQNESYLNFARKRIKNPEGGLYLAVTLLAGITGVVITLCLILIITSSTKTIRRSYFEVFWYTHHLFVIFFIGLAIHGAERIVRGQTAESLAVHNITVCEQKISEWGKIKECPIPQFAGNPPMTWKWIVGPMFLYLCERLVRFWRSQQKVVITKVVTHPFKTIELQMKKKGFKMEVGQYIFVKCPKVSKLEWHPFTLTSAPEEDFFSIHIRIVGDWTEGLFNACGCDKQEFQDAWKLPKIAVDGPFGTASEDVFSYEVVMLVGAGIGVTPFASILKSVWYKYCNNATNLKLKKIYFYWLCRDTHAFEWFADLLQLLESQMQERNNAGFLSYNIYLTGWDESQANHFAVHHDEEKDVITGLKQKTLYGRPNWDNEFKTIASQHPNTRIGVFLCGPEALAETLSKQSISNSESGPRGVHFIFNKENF

[19] = molecular target: NADPH oxidase 4 (Homo sapiens) (UniProt Q9NPH5); assay: compounds shifting NOX4 Amplex Red fluorescence – cell-based, HEK293-NOX4, tetracycline-induced, NOX inhibitor project, primary screen (AID 1160); settings: HEK293-NOX4, Amplex Red H2O2 fluorescence, 45 min; higher = more signal, called active from +8 up or from −8 down
NADPH oxidase 4 (Homo sapiens), sequence (Q9NPH5 whole entry, looked up): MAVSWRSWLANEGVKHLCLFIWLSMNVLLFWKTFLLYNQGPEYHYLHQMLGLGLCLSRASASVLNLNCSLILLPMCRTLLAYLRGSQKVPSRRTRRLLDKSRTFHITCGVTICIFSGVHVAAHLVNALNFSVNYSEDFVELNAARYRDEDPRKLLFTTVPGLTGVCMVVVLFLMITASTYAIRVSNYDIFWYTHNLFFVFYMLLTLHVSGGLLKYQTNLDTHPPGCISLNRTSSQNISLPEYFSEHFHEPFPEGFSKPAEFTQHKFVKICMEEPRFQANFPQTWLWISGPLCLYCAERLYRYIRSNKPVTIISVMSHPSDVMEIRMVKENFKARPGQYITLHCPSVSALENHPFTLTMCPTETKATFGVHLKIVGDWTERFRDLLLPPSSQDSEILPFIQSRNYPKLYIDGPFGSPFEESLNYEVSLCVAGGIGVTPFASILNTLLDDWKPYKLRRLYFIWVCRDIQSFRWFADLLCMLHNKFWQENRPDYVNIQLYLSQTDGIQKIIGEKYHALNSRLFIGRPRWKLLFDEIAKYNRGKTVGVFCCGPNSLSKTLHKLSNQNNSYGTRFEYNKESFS

[20] = molecular target: NADPH oxidase 5 (Homo sapiens) (UniProt Q96PH1); assay: compounds shifting NOX5 Amplex Red fluorescence – cell-based, HEK293-NOX5, NOX inhibitor project, primary screen (AID 1161); settings: HEK293-NOX5, ionomycin, 45 min, higher = more signal
NADPH oxidase 5 (Homo sapiens), sequence (Q96PH1 whole entry, looked up): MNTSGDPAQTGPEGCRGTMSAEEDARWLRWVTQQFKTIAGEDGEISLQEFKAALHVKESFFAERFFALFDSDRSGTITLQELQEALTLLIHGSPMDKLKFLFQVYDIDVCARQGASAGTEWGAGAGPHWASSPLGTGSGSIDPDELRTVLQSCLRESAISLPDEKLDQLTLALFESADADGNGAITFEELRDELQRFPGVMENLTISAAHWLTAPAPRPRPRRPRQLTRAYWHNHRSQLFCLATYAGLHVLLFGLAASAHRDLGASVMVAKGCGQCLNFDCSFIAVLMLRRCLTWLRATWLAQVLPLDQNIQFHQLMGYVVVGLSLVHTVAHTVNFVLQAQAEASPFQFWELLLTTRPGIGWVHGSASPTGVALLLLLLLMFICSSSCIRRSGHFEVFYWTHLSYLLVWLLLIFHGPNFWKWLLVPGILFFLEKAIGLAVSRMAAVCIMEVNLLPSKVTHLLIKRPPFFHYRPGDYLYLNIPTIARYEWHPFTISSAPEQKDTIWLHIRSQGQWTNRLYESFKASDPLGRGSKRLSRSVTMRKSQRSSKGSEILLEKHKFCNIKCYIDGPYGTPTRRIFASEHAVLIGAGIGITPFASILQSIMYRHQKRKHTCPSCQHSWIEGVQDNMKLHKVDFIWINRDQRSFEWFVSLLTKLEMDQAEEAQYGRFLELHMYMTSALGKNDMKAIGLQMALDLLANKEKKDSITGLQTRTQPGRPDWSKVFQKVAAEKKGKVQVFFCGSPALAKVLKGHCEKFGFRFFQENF

| Structure (SMILES) | composite z-score [1] | z-score [2] | z-score [3] | z-score [4] | z-score [5] | composite z-score [6] | composite z-score [7] | composite z-score (Torsin-1A (Homo sapiens) [8]) | composite z-score (Torsin-1A (Homo sapiens) [9]) | composite z-score [10] | z-score [11] | composite z-score [12] | z-score [13] | z-score [14] | z-score [15] | z-score [16] | z-score [17] | z-score [18] | z-score [19] | z-score [20] |
| --- | --- | --- | --- | --- | --- | --- | --- | --- | --- | --- | --- | --- | --- | --- | --- | --- | --- | --- | --- | --- |
| CC(C)C(=C=CC[C@@H](O)c1cccc(OCCO)c1)CCO | 0.263 | -0.219 (inactive) | -0.468 (inactive) | 1.37 (inactive) | -0.755 (inactive) | -0.236 | 0.442 | 0.462 | 0.0336 | 0.567 | 0.838 (inactive) | 0.0919 | 2.96 (inactive) | 0.108 (inactive) | 0.607 (inactive) | 0.233 (inactive) | 0.617 | -0.841 (inactive) | -0.471 (inactive) | -1.26 |
| COC(=O)[C@@]1(Cc2ccc(OC)cc2)[C@H]2c3cc(C(=O)N4CCCC4)n(CCc4ccc(OC)c(Br)c4)c3C[C@H]2CN1C(=O)c1ccccc1 | -0.0726 | -0.0564 (inactive) | 0.24 (inactive) | 0.387 (inactive) | 0.132 (inactive) | 0.0687 | 0.195 | 0.373 | 0.57 | -0.908 | -0.536 (inactive) | 0.291 | 2.64 (inactive) | 0.809 (inactive) | -0.0758 (inactive) | 0.568 (inactive) | 0.348 | 0.798 (inactive) | 0.0418 (inactive) | -0.759 |
| NC(=O)N1C(=O)C2C(C1=O)C1C=C(CCCO)C2C(c2ccc(CN3CCCC3)cc2)N1Cc1cccc(OC(F)(F)F)c1 (stereo not given) | 0.232 | -0.596 (inactive) | 0.963 (inactive) | 0.494 (inactive) | -0.679 (inactive) | -0.157 | -0.0736 | 0.094 | 0.462 | 1.86 | -0.267 (inactive) | -0.101 | 1.86 (inactive) | 0.63 (inactive) | 0.0703 (inactive) | 0.208 (inactive) | -0.267 | -1.4 (inactive) | -0.76 (inactive) | -1.04 |
| NCCCC[C@@H]1NC(=O)[C@H]2C[C@@H](C(=O)O)[C@@H](c3cccc(OCCO)c3)N2C1=O | 0.424 | 0.0458 (inactive) | -0.0686 (inactive) | -0.943 (inactive) | 0.963 (inactive) | 1.99 | 0.15 | 1.18 | 1.7 | 1.85 | -1.23 (inactive) | 0.951 | -1.87 (inactive) | -0.195 (inactive) | 0.452 (inactive) | 0.253 (inactive) | -0.993 | 2.14 (inactive) | 0.834 (inactive) | 0.415 |
| COc1ccc([Si](C)(C)[C@H]2[C@H](CCn3cc([C@H](O)c4ccccc4)nn3)O[C@@]3(C(=O)N(C)c4c(Br)cc(C)cc43)[C@@H]2C)cc1 | -0.0472 | -4.01 (inactive) | -0.23 (inactive) | 7.95 (inactive) | -1.66 (inactive) | -0.124 | -0.208 | 0.877 | 0.19 | 0.964 | 0.45 (inactive) | -0.196 | 5.6 (inactive) | 1.59 (inactive) | 1.25 (inactive) | 1.11 (inactive) | -0.108 | 0.276 (inactive) | 0.825 (inactive) | 0.37 |
| CC(C)CNC(=O)[C@@H]1c2ccccc2C(=O)N(CC23CC4CC(CC(C4)C2)C3)[C@H]1c1ccc(CO)cc1 | 0.0626 | -3.74 (inactive) | -1.44 (inactive) | -0.206 (inactive) | -0.401 (inactive) | 0.524 | -0.212 | -0.218 | 0.546 | 0.354 | 0.075 (inactive) | -0.0559 | 0.317 (inactive) | -0.93 (inactive) | -0.348 (inactive) | -1.22 (inactive) | 0.84 | -0.234 (inactive) | -0.616 (inactive) | -1.78 |
| COc1ccc(CC[C@H](O)c2cccc(OCC(=O)OC(C)(C)C)c2)cc1 | 0.42 | -3.93 (inactive) | -0.0717 (inactive) | 0.595 (inactive) | -0.251 (inactive) | 1.77 | 0.156 | 0.584 | 0.977 | 1.37 | -0.636 (inactive) | 0.163 | 22.8 (active) | 6.97 (inactive) | 0.597 (inactive) | 0.794 (inactive) | 0.118 | -2.52 (inactive) | -0.941 (inactive) | -4.03 |
| COCCOC(=O)N1C(=O)[C@@]2(c3cc(C#CC4=CCCCC4)ccc31)[C@H](C(=O)N1CCN(c3ncccn3)CC1)[C@H]1C(=O)O[C@H](c3ccccc3)[C@H](c3ccccc3)N1[C@@H]2c1ccccc1OCCO | 0.337 | -5.9 (inactive) | -2.51 (inactive) | -2.11 (inactive) | -1.32 (inactive) | 0.496 | -0.0332 | 0.825 | 0.598 | 1.47 | 2.23 (inactive) | 0.297 | 1.65 (inactive) | 0.256 (inactive) | -0.634 (inactive) | -0.227 (inactive) | 2.05 | -0.241 (inactive) | -2.24 (inactive) | -3.12 |
| C[C@]1(C(=O)NCC(F)(F)F)c2ccccc2C(=O)N(Cc2ccc(OC(F)(F)F)cc2)[C@H]1c1ccc(CO)cc1 | -0.151 | -2.8 (inactive) | 0.382 (inactive) | 0.324 (inactive) | 1.3 (inactive) | 0.0803 | -0.128 | -0.906 | 0.7 | 0.31 | -0.831 (inactive) | -0.284 | 2.58 (inactive) | 0.295 (inactive) | 3.67 (inactive) | 0.451 (inactive) | -0.32 | 1.45 (inactive) | -0.0975 (inactive) | -1.45 |
